TIM10 inh = growth inhibitors of TIM10 yeast strain | S. cerevisiae TIM10 strain growth, BacTiter-Glo luminescence, 24 h | inhibition, % at 10 µM | 1.4% of 330,000 active | AID 463195;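 active means inhibition of 40% or more at the single tested concentration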;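 further: wild-type TIM10 isogenic control strain grown at permissive 25 °C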
tim23-1 inh = tim23-1 yeast growth inhibition; S. cerevisiae tim23-1 growth, BacTiter-Glo luminescence, 24 h; inhibition, % at 20 µM; 1.3% of 330,000 active; AID 463212;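 active means growth inhibition of the mutant yeast at or above 50%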;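 further: temperature-sensitive mutant grown at 25 °C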
SKKanGAS inh = inhibitors of SKKanGAS S. pyogenes growth in kanamycin (SK-promoter or general growth effect); BacTiter-Glo, 6 h; inhibition, % at 7.5 µM; 1.3% of 300,000 active;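 active means mean replicate score, as percent of positive control median, at least 50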;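 further: strain carries kanamycin resistance gene driven by streptokinase promoter and grows in 40 µg/ml kanamycin; loss of luminescence reflects streptokinase promoter inhibition or plain growth inhibition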
tim10-1 inh = inhibits growth of tim10-1 mutant yeast; 2.2% of 330,000 active; S. cerevisiae tim10-1 ts strain growth, BacTiter-Glo, 24 h; inhibition, % at 20 µM;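 active means inhibition of at least 40%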;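 further: mutant grown at 25 °C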
NALP1 inh = blocks the NALP1 inflammasome reconstituted in yeast; inhibition, % at 10 µM; 0.61% of 280,000 active; S. cerevisiae NALP1/ASC/caspase-1 growth, X-gal OD620, 72 h; in the data active means inhibition mostly above about 24%, no sharp cut-off; inactive means mostly below about 32%
NLRP3 yeast inh = NALP3 inhibition in yeast; Yeast reconstituted NLRP3/ASC/caspase-1, beta-gal luminescence, 24 h; inhibition, % at 10 µM; 0.39% of 330,000 active; AID 2825;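 active means inhibition of 50% or more; inactive means inhibition below 50%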
Of the large screens only hits and unclear results are named; the others gave an inactive call. In the library only some 4.9% were active in any assay of this set; here they are far more common.

CSc1nc2nc(-c3ccccc3)cc(C(F)(F)F)n2n1	NALP1 inh 27.1
COCCn1cc(C(=S)N2CCOCC2)c2ccccc21	NALP1 inh 33.3
CCOCCCNCc1cn(-c2ccc(F)cc2F)nc1-c1ccccc1C	NALP1 inh 26.8
Cc1cc(N2C(=O)C(O)=C(C(=O)c3ccco3)C2c2ccccc2F)no1 (stereo unspecified)	none
CCCOc1cc(N(CC)CC)ccc1/C=C(/C#N)c1nc2ccc(C)cc2[nH]1	SKKanGAS inh 61
Cc1ccc(S(=O)(=O)CNC(=S)c2cccc(C)c2)cc1	none
Cc1ccccc1C(=O)Nc1cccc(C(=O)N/N=C/c2ccccn2)c1	none
COc1ccc(-c2nnc(NC(=O)C3CCCN3S(=O)(=O)c3cccs3)o2)cc1 (stereo unspecified)	SKKanGAS inh 56 (no result: NALP1 inh)
Cc1cc(NS(=O)(=O)c2ccc(NC(=S)NC(=O)/C=C/c3ccccc3)cc2)no1	none
O=C(N1CCN(c2ccccn2)CC1)C(Cl)(Cl)Cl	NALP1 inh 55
c1ccc2sc(SCSc3nc4ccccc4s3)nc2c1	SKKanGAS inh 54
Cc1ccc2ccc(C(Nc3cccc(C(F)(F)F)c3)c3cccnc3)c(O)c2n1 (stereo unspecified)	SKKanGAS inh 65.2
Cc1nc2ccc(S(=O)(=O)Nc3cccc(-c4nc5cccnc5s4)c3C)cc2s1	none
Cc1[nH]c(=O)nc(SCc2ccc(Cl)c(Cl)c2)c1C#N	none
CS(=O)(=O)c1ccc(Cl)c(NC(=O)Cc2ccsc2)c1	none
CCCCSCCCNC(=O)Nc1cccc(OC)c1	NALP1 inh 40
COc1cccc(C2c3[nH]c4ccccc4c3CCN2CCCn2cccn2)c1 (stereo unspecified)	none
COC(=O)CC(N)c1ccc(OC)c2ccccc12 (stereo unspecified)	NALP1 inh 36.1
Cc1nn2c(COc3ccc(NC(=O)C(C)C)cc3)nnc2c2ccccc12	SKKanGAS inh 102
O=C(COC(=O)c1ccc([N+](=O)[O-])cc1)NC12CC3CC(CC(C3)C1)C2	none (no result: SKKanGAS inh, NALP1 inh)
OC[C@@H]1[C@@H](c2ccc(F)cc2)C(c2ccccc2)=NN1c1ccccc1	none (no result: SKKanGAS inh, NALP1 inh, NLRP3 yeast inh)
C[C@@H]1CN([C@H](C)CO)C(=O)c2cccc(NS(=O)(=O)c3ccccc3)c2O[C@H]1CN(C)C	none (no result: SKKanGAS inh, NALP1 inh)
Cc1ccc(C2C(C(=O)c3cc4ccccc4o3)=C(O)C(=O)N2c2cc(C)on2)cc1 (stereo unspecified)	SKKanGAS inh 59
Oc1ccccc1C(Nc1nccs1)c1ccc2cccnc2c1O (stereo unspecified)	SKKanGAS inh 74.9
COc1cccc(-c2cc(C(=O)Nc3cccnc3)no2)c1	none
O=C(CNC(=O)c1ccc(Oc2ccccc2)cc1)OC1CCCCC1=O (stereo unspecified)	none
Cc1cccc(/N=C/c2c(O)c3ccccc3oc2=O)n1	NALP1 inh 27
CCc1nccn1CCC(=O)N1CCCC(N2CCN(c3ccccc3C)CC2)C1 (stereo unspecified)	none
COc1ccc(-c2nc(C3CCCCC3)c3cc(OC)ccc3n2)cc1	none (no result: NALP1 inh)
CCCc1cc(=O)[nH]c(SCC(=O)Nc2cc(C)on2)n1	none
Cc1onc(-c2ccccc2)c1C(=O)NCc1ccc2c(c1)OCO2	none
Cc1ccc(C)c(NC(=O)CCN2CC(C)CC(C)C2)c1 (stereo unspecified)	NALP1 inh 38.3
CC1(C)N=C(N)N=C(N)N1c1ccccc1	SKKanGAS inh 104.6
COc1ccc(NC(=O)CN(C)C(=O)/C=C/c2cn(-c3ccccc3)nc2-c2ccc(C)cc2)cc1	SKKanGAS inh 58 (no result: NALP1 inh)
COc1ccc(CN(C)S(=O)(=O)c2nnc(NC(=O)c3cccc(OC)c3)s2)cc1	none
Cc1ccc(C)c(NC(=O)C2CC(=O)N(C3CCCCC3)C2)c1 (stereo unspecified)	none
Nc1nc(SCC(=O)Nc2ccc(C(F)(F)F)cc2)[nH]c(=O)c1NC(=O)c1ccc(F)c(F)c1	none
CC(C)(C)C1CC=C2C(C#N)=C(N)C(C#N)(C#N)C(c3cccs3)C2C1 (stereo unspecified)	SKKanGAS inh 54
O=C1Nc2c(c(=O)[nH]c(=O)n2-c2ccccc2)C(C(F)(F)F)(C(F)(F)F)N1	none
O=C(O)CN1C(=O)/C(=C\c2cc(Br)ccc2OCc2ccccc2F)SC1=S	SKKanGAS inh 68.1
Cc1ccc(-c2c(C(=O)N/N=C/c3ccsc3)nnn2-c2nonc2N)cc1	none

Screening data (PubChem)
